Test results taken from PubChem BioAssay AID602376 (Johns Hopkins Ion Channel Center, 2012).
Results with a measured potency or affinity are listed apart. Results filed as inconclusive are left out. Activity calls are given as the source filed them.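 How the source made its calls: active means raises choline transporter activity at one or more tested doses and gives a fitted dose-response curve; inconclusive means no clear call, values can overlap the other calls; inactive means no choline transporter activation at any dose, or no curve.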

Molecular target: High affinity choline transporter 1 (Homo sapiens) (UniProt Q9GZV3)
Assay: human choline transporter potentiators, potency – cell-based, 10-point CRC, membrane potential dye, dose response (AID 602376)
Conditions: HEK293-CHT, choline-induced membrane potential dye, cells express CHT LV-AA mutant; series mostly up to 67 µM

Chain of High affinity choline transporter 1 (Homo sapiens) (Q9GZV3 whole entry, looked up): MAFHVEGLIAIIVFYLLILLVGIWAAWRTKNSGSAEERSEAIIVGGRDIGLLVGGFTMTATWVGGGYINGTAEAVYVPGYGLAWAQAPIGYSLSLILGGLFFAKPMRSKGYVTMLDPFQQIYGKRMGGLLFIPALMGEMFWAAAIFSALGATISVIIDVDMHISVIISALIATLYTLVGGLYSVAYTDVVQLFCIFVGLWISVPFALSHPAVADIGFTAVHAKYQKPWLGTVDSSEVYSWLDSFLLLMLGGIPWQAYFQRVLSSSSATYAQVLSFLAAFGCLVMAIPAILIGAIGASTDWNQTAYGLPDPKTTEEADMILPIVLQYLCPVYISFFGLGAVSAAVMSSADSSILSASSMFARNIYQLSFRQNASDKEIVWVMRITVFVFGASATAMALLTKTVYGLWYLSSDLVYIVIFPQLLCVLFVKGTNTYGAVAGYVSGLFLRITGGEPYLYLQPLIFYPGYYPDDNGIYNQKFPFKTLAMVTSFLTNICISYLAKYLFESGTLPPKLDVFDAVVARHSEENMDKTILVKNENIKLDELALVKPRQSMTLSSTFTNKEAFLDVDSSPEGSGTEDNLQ

| Structure (SMILES) | outcome |
| --- | --- |
| Cc1nc(N(C)Cc2ccccc2)c2c(C)c(C)sc2n1 | inactive |
| Cc1cccc2cc3c(N)c(C(=O)N4CCc5ccccc54)sc3nc12 | inactive |
| CCOC(=O)c1sc2nc(SCC#N)n(CCCN3CCCC3=O)c(=O)c2c1C | inactive |
| CN1CCN(CCCn2cnc3c(=O)oc4ccccc4c32)CC1 | inactive |
| O=c1c2ccccc2n(CC(O)CN2CCOCC2)c2ccccc12 (stereo not given) | inactive |
| COc1ccc(-c2noc(CSc3nc4ccccc4c(=O)n3-c3ccccc3)n2)cc1OC | inactive |
| CC(C)C1Oc2ccccc2N(CC(=O)NC2CCCCC2)C1=O (stereo not given) | inactive |
| CCN1C(N(C)CCc2cccs2)=N[C@@H](c2ccccc2)C(C(=O)OC)=C1C | inactive |
| CCOC(=O)c1c(CSc2ccsc2)n(C)c2cc(Br)c(O)c(CN(C)C)c12 | inactive |
| Cc1ccnc2nc(C(=O)Nc3nccs3)nn12 | inactive |
| CCCCC(c1nnnn1C1CCCC1)N1CCN(C2CCCC2)CC1 (stereo not given) | inactive |
| CC(C)(C)N(NC(=O)c1ccccc1)C(=O)c1cccc(C(=O)N(NC(=O)c2ccccc2)C(C)(C)C)c1 | inactive |
| COC(=O)c1ccccc1NC(=O)CN1CCN(C23CC4CC(CC(C4)C2)C3)CC1 | inactive |
| COc1ccc(N2CCN(c3oc(COc4ccccc4)nc3C#N)CC2)cc1 | inactive |
| O=C(COc1ccccc1)NCC(c1ccco1)N1CCN(c2ccc(F)cc2)CC1 (stereo not given) | inactive |
| O=C(Nc1cccc(Cl)c1N1CCOCC1)c1cc([N+](=O)[O-])ccc1N1CCOCC1 | inactive |
| CCCCn1c(N)c(N(CCOC)C(=O)c2ccc(COc3ccccc3)o2)c(=O)[nH]c1=O | inactive |
| O=C(c1ccco1)N(CCC(c1ccccc1)c1ccco1)Cc1ccccc1 (stereo not given) | inactive |
| COc1ccccc1N(C(=O)c1ccco1)C(C(=O)NC1CCCC1)c1cccs1 (stereo not given) | inactive |
| CCOC(=O)C1(Cc2ccccc2C(F)(F)F)CCN(Cc2ccon2)CC1 | inactive |

| Structure (SMILES) | outcome |
| --- | --- |
| CCc1cccc(OCCn2nc(C(=O)O)c3ccccc3c2=O)c1 | inactive |
| CCN1C(=NCc2ccccc2)N[C@@H](c2ccccc2)[C@H](C(=O)OC)[C@H]1C | inactive |
| CC1Cc2cc(S(=O)(=O)N3CCN(c4ccccc4F)CC3)ccc2N1C(=O)C1CC1 (stereo not given) | inactive |
| COc1ccc(C(N)c2nccc3cc(OC)c(OC)cc23)cc1OC (stereo not given) | inactive |
| COc1ccc(-c2cc(C(=O)NNC(=O)c3csc(N4CCOCC4)n3)c3ccccc3n2)cc1OC | inactive |
| CN1CCN(Cc2nc3ccccc3c(=O)n2Cc2nc(-c3ccccc3F)cs2)CC1 | inactive |
| Cc1ccc(S(=O)(=O)c2nc(-c3ccco3)oc2SC(C)C)cc1 | inactive |
| CCOC(=O)C1(CC2CC2)CCN(Cc2cn[nH]c2-c2cccc(F)c2)CC1 | inactive |
| CC(C)(C)n1nnnc1C(c1cccnc1)N1CCN(c2cccc(C(F)(F)F)c2)CC1 (stereo not given) | inactive |
| O=C1N(Cc2cccc(Cl)c2)C[C@@H]2C[C@@H](c3ccsc3)N3CCC[C@@]123 | inactive |
| CCOC(=O)c1c(NC(=O)CSc2nc3ccccc3o2)sc(C(C)=O)c1C | inactive |
| O=c1c2ccccc2nc2n1C(CSCc1ccc(Cl)cc1)CS2 (stereo not given) | inactive |
| Cc1cccc2nc(-c3cccnc3)c(NCCC(C)C)n12 | inactive |
| CCOc1ccc(S(=O)(=O)NCc2ccco2)c2ccccc12 | inactive |
| C=C1CCN(Cc2ccccc2)S(=O)(=O)c2ccccc21 | inactive |
| CCc1ccc(OCC(=O)N/N=C/c2cc([N+](=O)[O-])ccc2N2CCOCC2)cc1 | inactive |
| CCOC(=O)c1c(C)nc2ccccc2c1-c1ccccc1 | inactive |
| CCCC(c1nnnn1Cc1ccco1)N1CCN(c2cc(Cl)ccc2C)CC1 (stereo not given) | inactive |
| CCc1cc2c(N3CCN(c4ccccc4)CC3)ncnc2s1 | inactive |
| COc1cc(-c2noc(C)c2C#Cc2ccccn2)cc(OC)c1OC | inactive |
